# Measured values as given in PubChem BioAssay (NCI).
# About 83,000 compounds went through this panel and 20% of them were active in at least one assay; those are over-represented in the sample as a whole.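 For each line, cells grew in 96-well plates with the test compound present at a single concentration for 48 hours.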 A number with no mark means an inactive call. Calls of active or inactive are those of the source. Rule for the calls: active = growth percent below 10; inactive = the rest.
# Experiments:
# Test in all cases: NCI-60 one-dose screen, 48 h (100 = growth as untreated, 0 = no growth, -100 = all killed)
# Settings in all cases: 10 µM unless noted
# DU-145 prostate = tested on: DU-145 prostate
# K-562 leukemia = tested on: K-562 leukemia
# MALME-3M melanoma = tested on: MALME-3M melanoma
# MDA-MB-231 breast = tested on: MDA-MB-231 breast
# RXF 393 renal = tested on: RXF 393 renal
# SF-268 CNS = tested on: SF-268 CNS
# SF-295 CNS = tested on: SF-295 CNS
# SF-539 CNS = tested on: SF-539 CNS
# UACC-257 melanoma = tested on: UACC-257 melanoma
# M14 melanoma = tested on: M14 melanoma
SMILES,growth (DU-145 prostate),growth (K-562 leukemia),growth (MALME-3M melanoma),growth (MDA-MB-231 breast),growth (RXF 393 renal),growth (SF-268 CNS),growth (SF-295 CNS),growth (SF-539 CNS),growth (UACC-257 melanoma),growth (M14 melanoma)
NC(N)=N/N=C/c1ccc(-c2ccc(-c3cc(Cl)cc(Cl)c3)s2)cc1,-45.9% (active),-25.2% (active),100%,-30.4% (active),27.4%,73.5%,75.9%,-3.6% (active),106%,93.9%
O=C(CCl)N(C1CCCCC1)C1CCCCC1,112%,104%,112%,120%,107%,103%,98.3%,105%,105%,96.2%
COc1ccc(-n2c(=O)sc3c(Cl)nc(C)nc32)c(OC)c1,84.3%,24.9%,101%,80.4%,93.5%,63.3%,104%,105%,85.1%,75.7%
COc1ccc(Nc2ncccc2C(=O)NCc2cn(Cc3cccc(Oc4ccccc4)c3)nn2)cc1,46.1%,33.6%,41.4%,52%,46%,50%,33.7%,33.6%,88.8%,38.7%
O=C(N/N=C/C=C\c1ccccc1)C(=O)N/N=C/C=C/c1ccccc1,112%,113%,117%,111%,127%,105%,104%,114%,106%,107%
N#Cc1c(-c2ccccc2)nc(SCC(=O)N2CCN(c3ccccc3)CC2)[nH]c1=O,120%,112%,94.9%,115%,104%,111%,102%,99.2%,89.2%,96.7%
O=C1NC(=C(Cl)Cl)/C(=N/S(=O)(=O)N2CCC(C3(C(F)(F)F)N=N3)CC2)N1,102%,8.72% (active),100%,71.2%,79.5%,86%,101%,98.2%,97.2%,98.9%
CCC(=O)Oc1ccc(/C(=C(/C)Cc2cccc(OC)c2)c2ccc(OCCN(C)C)cc2)cc1,93.3%,-26.5% (active),100%,88.2%,88.6%,86.3%,99.2%,90.3%,118%,31.8%
CC(=O)Oc1csc(N(C(C)=O)c2cccc(C(F)(F)F)c2)n1,99.2%,105%,88.8%,71.9%,103%,88.9%,96.5%,91%,88.5%,77.7%
O=C1NN(C(=O)c2ccc(Cl)cc2)C(c2ccccc2)=N/C1=C\c1ccc(F)cc1,112%,83.2%,85.6%,68%,84.2%,105%,72.9%,84.8%,102%,86.2%
COc1ccc(-c2ccc(-c3ccc(C(=N)N)cn3)s2)cc1OC,97.5%,41.8%,94.9%,89%,121%,101%,99.1%,83.4%,114%,97.4%
COc1ccc(-c2c(-c3cc(OC)c4c(c3)OCO4)noc2N)cc1,-7.24% (active),8.5% (active),54.4%,-3.97% (active),8.2% (active),16.6%,2.31% (active),0.998% (active),74.6%,12%
C=C1CCC2C3(C)COC(c4ccccc4)OC3CCC2(C)C1/C=C/C1=CCOC1=O (stereo not given),14.9%,32.4%,105%,89.7%,-14.6% (active),73.2%,105%,63.6%,65.9%,53.4%
COc1ccc(C2CC(c3ccc(OC)cc3OC)=NN2c2ccc(S(N)(=O)=O)cc2)cc1 (stereo not given),115%,58.3%,123%,110%,82.4%,161%,88.5%,103%,77.3%,96.2%
O=C(O)c1cn(C2CC2)c2cc(N3CCN(C(=O)/C=C/c4ccc(Cl)cc4)CC3)c(F)cc2c1=O,84.4%,74.2%,84.6%,68.1%,72%,62.4%,80.7%,72.2%,81.9%,82.8%
COc1ccc(S(=O)(=O)NCCCNc2nccc(-c3c(-c4cccc([N+](=O)[O-])c4)nc4sccn34)n2)cc1,51.6%,28.7%,58%,59.5%,67.1%,49%,43.7%,75.6%,53%,41.6%
COc1cccc(/C=C/C(=O)Nc2cc(OC)c3c(c2)OCO3)c1,94.7%,92.1%,96.4%,83.5%,103%,98.2%,89.8%,111%,96.8%,104%
C=C(C)[C@@H]1CC[C@]2(C(=O)O)CC[C@]3(C)[C@H](CC[C@@H]4[C@@]5(C)C[C@@H](CC#Cc6ccc(C(F)(F)F)cc6)[C@H](O)C(C)(C)[C@@H]5CC[C@]43C)[C@@H]12,22.6%,7.68% (active),-43.3% (active),-10% (active),-34.4% (active),12.6%,-21.6% (active),-59.5% (active),7.33% (active),-51.7% (active)
N#C/C(=C1C=C/C(=N/O)C(Cl)=C/1)c1ccc(Cl)cc1,35.5%,42.6%,112%,61.4%,81.9%,54.5%,141%,18.8%,76.2%,85.1%
COc1cc2c(cc1O)CCN1C[C@@H](CC(C)C)[C@@H](O)C[C@@H]21,111%,96%,100%,103%,107%,107%,97.4%,96.7%,99.5%,100%
O=C1/C(=C/c2ccc([N+](=O)[O-])cc2)CN(C(=O)CCN2CCC(=NO)CC2)C/C1=C\c1ccc([N+](=O)[O-])cc1,-8.07% (active),7.03% (active),-20.3% (active),-69.1% (active),-76.5% (active),-22.4% (active),-28.6% (active),-42.8% (active),-4.87% (active),-33.4% (active)
COc1ccc(C(=O)c2cc(OC)c3c(c2)OCO3)cc1O,-2.4% (active),14.8%,50.7%,16.4%,-4.75% (active),27.6%,15.5%,6.91% (active),65.6%,14.2%
C=C[C@@H]1C[C@@H]2Cc3ccccc3N1O2,120%,54.3%,125%,106%,119%,116%,99.8%,103%,97.7%,102%
O=C1Nc2ccc3c(c2/C1=C\c1cc2c(cc1Br)OCO2)OCO3,-12.6% (active),14.9%,-5.38% (active),24.5%,-16.3% (active),33.8%,11.2%,-36% (active),58.3%,-6.52% (active)
O=C1CS/C(=N\Nc2cc(=O)[nH]c3ccccc23)N1c1ccccc1,111%,86.8%,96.9%,78.3%,95.6%,86.1%,96.8%,93%,99.9%,104%
CCOC(=O)c1ccc2c(c1)nc(-c1ccc(OCc3ccccc3)c(OC)c1)n2-c1cc(C(C)(C)C)[nH]n1,89.9%,55.4%,99.2%,109%,83.6%,88.1%,35.8%,88.2%,101%,95.4%
COc1cc(C(=O)/C=C/c2ccc3nc(-c4cc(F)cc(F)c4)sc3c2)cc(OC)c1OC,112%,100%,86.6%,84.2%,110%,97.3%,94.2%,92.4%,103%,97.1%
